Reference: PubChem BioAssay (NCI)
Compounds without any hit were thinned out: in the full panel of roughly 83,000, 20% have a hit.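 Method: cells in 96-well plates; compound added at one concentration; 48 h incubation; percent growth measured; values under 10 scored active.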 Calls of active or inactive are those of the source.

What follows are compounds tested on MDA-MB-468 breast (assay: NCI-60 one-dose screen, 48 h (100 = growth as untreated, 0 = no growth, -100 = all killed)). Conditions: 10 µM unless noted.

Structure (SMILES)	growth
Cc1c(C(N)=O)sc2nc(SCC(=O)Nc3ccc(Cl)cc3)n(-c3ccccc3)c(=O)c12	106% (inactive)
C=C1CCC2C3(C)COC(c4c(OC)cccc4OC)OC3CCC2(C)C1C/C=C1/C(=O)OCC1O (centres undefined)	20.2% (inactive)
CCOC(=O)c1sc(Nc2ccc(Cl)cc2)nc1C	-13.9% (active)
O=c1c2cc(F)ccc2sc2c(NCCCNCCO)nc3ccc(F)cc3c12	39.7% (inactive)
N#Cc1c(O)c2c(c(O)c1C#N)C(=O)c1ccccc1C2=O	7.71% (active)
COc1cc(OC)c2cc(C(=O)O)c(=O)oc2c1	99.9% (inactive)
CN1CCN(c2ccc(NC(=O)c3cncnc3Nc3ccc4c(ccn4Cc4cccc(F)c4)c3)cc2)CC1	44.9% (inactive)
CCCCCc1ccc(S(=O)(=O)Nc2cc(-c3csc(N)n3)ccc2OC)cc1	78.7% (inactive)
Nc1nc(Nc2ccccc2SSc2ccccc2Nc2nc(N)nc(-c3ccc(C(F)(F)F)cc3)n2)nc(-c2ccc(C(F)(F)F)cc2)n1	132% (inactive)
CSC1=Nc2c(c(C)c(-c3ccccc3)n2CCCN2CCCCC2)C2=NC(=O)C[C@H](C)N12	-18.6% (active)
CCN(CC)CCOc1ccc(C(=O)/C=C\c2ccc(Cl)cc2Cl)cc1	39.8% (inactive)
COc1ccc(-c2ccc(-c3ccc(C(=N)N)s3)s2)cc1Cl	-12.5% (active)
COC(=O)C1C2CC3c4[nH]c5cc(OC)ccc5c4CCN3CC2CC(OC2CCCCO2)C1OC (centres undefined)	95.5% (inactive)
Cc1ccc2[nH]c(=O)c3c(c2c1)Oc1ncn2nc(-c4ccco4)nc2c1C3c1ccc(Cl)cc1 (centres undefined)	96.4% (inactive)
